Drawing on PubChem BioAssay (NCI), this text covers growth for 36 compounds.

Values joined by “and” are separate entries in the source; they are usually repeats but may differ in a detail not shown here. Equal values may be shown once. The panel holds about 83,000 compounds, 20% with a hit somewhere; the sample as a whole holds those more often.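 Values shown are percent growth following 48 h exposure of cells in 96-well plates to a single concentration of compound; below 10 was considered active.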 Active and inactive are the calls of the source.

The first assay concerns MDA-MB-435 melanoma. In words: NCI-60 one-dose screen, 48 h (100 = growth as untreated, 0 = no growth, -100 = all killed). Particulars: 1 µM. The protocol: Growth inhibition of the MDA-MB-435 human Melanoma tumor cell line is measured as a screen for anti-cancer activity. Cells are grown in 96 well plates and exposed to the test compound for 48 hours. Compounds are tested at a single concentration, which is 10^-5 M for most compounds. The reported endpoint is percent growth (GI% or GIPRCNT), where numbers from 0 - 100% represent growth inhibition, and numbers from -100% - 0 represent cell death. For example, a value of 40 represents 60% growth inhibition. A value of 0 means no net growth occurred over the course of the experiment. A value of -40 indicates 40% of cells at the beginning of the experiment died by the end of the experiment. A value of -100 means all cells are dead at the end of the experiment.
NCI-60 Human Tumor Cell Lines Screen was performed using the standard one-dose NCI protocol, which is described in more detail at https://dtp.cancer.gov/discovery_development/nci-60/default.htm.
Compounds with GIPRCNT values below 10 were considered active. Activity score was based on GIPRCNT using the following formula: […]
Score is 0 for GIPRCNT values of 100 or above, 50 for GIPRCNT values of 0, and 100 for GIPRCNT values of -100.
For `CNC(=O)c1cc(Oc2ccc(CC(=O)Nc3cc(C(C)(C)C)nn3C)cc2)ccn1`, the growth is 78.1% (inactive).

The assay is the same for the next values; noted with them: 10 µM.
Regarding `CC(C)(C)c1cc(NC(=O)Cc2ccc(-c3cnc4cc(-c5cnn(CCN6CCOCC6)c5)ccc4n3)cc2)no1`, the growth was 19.1% (inactive).

`CCc1ccccc1-n1c(N)c(C#N)c(-c2ccc(OC)c(OC)c2)c(C#N)c1=O`: the growth was 113% (inactive).

For `CNC(=O)c1cc(Oc2ccc(CC(=O)Nc3cc(C(C)(C)C)nn3C)cc2)ccn1`, the growth is 61.8% (inactive).

Staying with this assay, now noted: 10 µM unless noted.
Take `Nc1ncnc2c1ncn2C1CC(O)C(CO)O1` (stereo not given): the growth is 105% (inactive) and 107% (inactive).

Consider `Cc1nn(-c2ccccc2)nc1C(=O)Nc1ccccc1C(=O)NCC1CC1`, for which the growth is 102% (inactive) and 85.9% (inactive).

Turning to `Nc1ccccc1Nc1ccccc1`, the growth is 91.5% (inactive).

Turning to `O=C1c2ccccc2C(=O)c2c(NCCNCCO)ccc(NCCNCCO)c21`, the growth was 22.6% (inactive) and 43.5% (inactive) and 20.8% (inactive).

Take `NS(=O)(=O)c1cc2c(cc1Cl)NC(C(Cl)Cl)NS2(=O)=O` (stereo not given): the growth was 101% (inactive) and 104% (inactive).

For the compound `Nc1n[nH]c(=S)n1-c1ccc(Cl)cc1`, the growth was 112% (inactive).

For the compound `Nc1ccc(N=Nc2ccc(S(=O)(=O)O)cc2)cc1S(=O)(=O)O`, the growth is 108% (inactive) and 101% (inactive).

Consider `N#C/C(=C1C=C/C(=N/O)C(Br)=C/1)c1ccccc1`, for which the growth is -64.5% (active).

`OC(COc1cccc2ccccc12)CN1CCN(c2ccc(Cl)cc2)CC1` (stereo not given): the growth is 90.2% (inactive) and 94.6% (inactive).

On to `O=C(Nc1ccc(Br)cc1)c1cc(Br)ccc1O`, for which the growth was -1.59% (active) and -13.4% (active).

Turning to `CCCCOc1cc(C(=O)NCCN(CC)CC)c2ccccc2n1`, the growth was 88.9% (inactive) and 98.1% (inactive).

Turning to `C/C(=N\NC(=O)c1ccncc1)c1ccccc1O`, the growth is 50.5% (inactive) and 57.5% (inactive).

Turning to `CCCCCCCCCCCCOc1ccccc1C=O`, the growth is 98.3% (inactive).

On to `CNC(=O)c1cccc(-c2ccc3c(N4CCOC[C@@H]4C)nc(N4CCOC[C@@H]4C)nc3n2)c1`, for which the growth is 2.05% (active) and -13.4% (active).

Regarding `COC(=O)/C=C/c1cc(O)c2c(c1)C(C(=O)OC)C(c1ccc(O)c(O)c1)O2` (stereo not given), the growth was -37.6% (active) and -26% (active).

For the compound `OCc1ccccn1`, the growth is 103% (inactive).

As for `O=C(c1ccc(Cl)cc1)C(NCCO)c1ccc(Cl)cc1` (stereo not given), the growth is 97.9% (inactive) and 108% (inactive).

Consider `CN1C(=O)C(N=Nc2ccc([N+](=O)[O-])cc2)SC1=S` (stereo not given), for which the growth is 75.8% (inactive) and 85.4% (inactive).

Turning to `CC(C)C(=O)Nc1ccc([N+](=O)[O-])c(C(F)(F)F)c1`, the growth was 87% (inactive) and 99.6% (inactive).

Consider `COC(=O)[C@H]1CCCN1C(=O)C1CCCN1C(=O)[C@@H](Cc1ccccc1)NC(=S)Nc1cc(C(F)(F)F)cc(C(F)(F)F)c1` (stereo not given in full), for which the growth is 100% (inactive) and 89.7% (inactive).

As for `CCOC(=O)Nc1ccc2c(c1)/C(=N\NC(N)=S)c1ccccc1-2`, the growth is 57.3% (inactive) and 59.9% (inactive).

Take `N#CC(C#N)=C/C=C/c1cccc([N+](=O)[O-])c1`: the growth was 6.2% (active) and -53.1% (active).

As to `CNc1ccc2nc3ccc(=[N+](C)C)cc-3sc2c1`, the growth was -63.5% (active) and -47% (active).

As for `CCN(CC)CCOc1ccc2c(c1)C(=O)c1cc(OCCN(CC)CC)ccc1-2`, the growth was 73.4% (inactive) and 67% (inactive).

As to `NC(=O)NO`, the growth is 98.5% (inactive) and 74.4% (inactive).

As for `CC(C)Cc1ccc(C(C)C(=O)NCc2ccc(Cn3c(=O)sn(CCCI)c3=O)cc2)cc1` (stereo not given), the growth is 93% (inactive) and -72.6% (active).

Consider `COc1cc(/C=N/Nc2nc3c([nH]2)c(=O)n(C)c(=O)n3C)ccc1O`, for which the growth was 104% (inactive) and 116% (inactive).

Take `COc1ccc(NC(=S)Nc2ccccn2)cc1`: the growth was 98.7% (inactive).

`O=C(CN1CCOCC1)N1CCOCC1`: the growth is 116% (inactive) and 101% (inactive).

`CN(C)c1ccc2nc3ccc(=[N+](C)C)cc-3sc2c1`: the growth was -43.7% (active) and -14% (active) and 52.5% (inactive).

For the compound `COc1cc(Nc2nc3ccccc3nc2NS(=O)(=O)c2ccc(NC(=O)c3ccc(C)c(OC)c3)cc2)cc(OC)c1`, the growth is 68.3% (inactive) and 3.11% (active).

In the case of `O=C(Nc1cccc(Cl)c1)c1cc2ccccc2cc1O`, the growth was 28.8% (inactive) and 13.9% (inactive).

Take `N#C/C(=C/c1c(O)ccc2ccccc12)C(N)=O`: the growth was 104% (inactive).

The assay is the same for the next values; noted with them: 30 µM.
`CC(C)(C)c1cc(NC(=O)Cc2ccc(-c3cnc4cc(-c5cnn(CCN6CCOCC6)c5)ccc4n3)cc2)no1`: the growth was 19.6% (inactive).

Consider `CNC(=O)c1cc(Oc2ccc(CC(=O)Nc3cc(C(C)(C)C)nn3C)cc2)ccn1`, for which the growth was 67.9% (inactive).

The same assay, now with this note: 100 µM.
On to `CCc1ccccc1-n1c(N)c(C#N)c(-c2ccc(OC)c(OC)c2)c(C#N)c1=O`, for which the growth is 82.5% (inactive).
